Compounds without any hit were thinned out: in the full panel of roughly 83,000, 20% have a hit.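 Treatment: one concentration, 48 hours, 96-well format. Scoring: percent growth, with anything below 10 considered active.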 Active and inactive are the calls of the source.
Tests used:
Test in all cases: NCI-60 one-dose screen, 48 h (100 = growth as untreated, 0 = no growth, -100 = all killed)
Conditions in all cases: 10 µM
T-47D breast = system: T-47D breast
BT-549 breast = system: BT-549 breast
MDA-MB-435 melanoma = system: MDA-MB-435 melanoma
SW-620 colon = system: SW-620 colon
MCF7 breast = system: MCF7 breast
HCT-116 colon = system: HCT-116 colon
HCC-2998 colon = system: HCC-2998 colon
KM12 colon = system: KM12 colon

Measured: growth

CCCCC(=O)N(c1ccc(Nc2c3ccccc3nc3cc([N+](=O)[O-])ccc23)cc1)S(C)(=O)=O
inactive: T-47D breast 15.1% | BT-549 breast 86.3% | MDA-MB-435 melanoma 96.8% | SW-620 colon 71.5% | MCF7 breast 17.2% | HCT-116 colon 63.4% | HCC-2998 colon 86.1% | KM12 colon 38.4%

S=c1c2ncccc2c(-c2ccccn2)nn1Cc1ccccn1
inactive: T-47D breast 75.5% | BT-549 breast 79.7% | MDA-MB-435 melanoma 100% | SW-620 colon 109% | MCF7 breast 90.7% | HCT-116 colon 62% | HCC-2998 colon 91.9% | KM12 colon 103%

C[C@]12CC[C@H]3[C@@H](CCC4=CC(=O)CC[C@@]43C)[C@@H]1CC[C@@H]2c1csc(N)n1
inactive: T-47D breast 24.8% | BT-549 breast 34.2% | MDA-MB-435 melanoma 55.5% | SW-620 colon 56.9% | MCF7 breast 26% | HCT-116 colon 32.7% | HCC-2998 colon 45.8% | KM12 colon 50.8%

Cc1ccc2nc(-c3ccc(OCC(=O)N=Nc4c(O)[nH]c5ccccc45)cc3)[nH]c2c1
inactive: T-47D breast 38.4% | BT-549 breast 109% | MDA-MB-435 melanoma 64.3% | HCC-2998 colon 59.7%
active: SW-620 colon 6.51% | MCF7 breast -24.7% | HCT-116 colon -20.5% | KM12 colon 1.59%

COc1ccc(-c2nnc(SC/C(=N\O)c3ccccc3)o2)cc1
inactive: T-47D breast 91.8% | BT-549 breast 100% | MDA-MB-435 melanoma 106% | SW-620 colon 103% | MCF7 breast 104% | HCT-116 colon 91.6% | HCC-2998 colon 94% | KM12 colon 86.2%

O=C1/C(=C/c2ccc(O)cc2)CSc2ccc(Cl)cc21
inactive: T-47D breast 64.8% | BT-549 breast 81.9% | MDA-MB-435 melanoma 71.1% | SW-620 colon 27.9% | MCF7 breast 20.5% | HCT-116 colon 31.2% | HCC-2998 colon 94.4% | KM12 colon 35.1%

COc1ccc(-c2csc(-c3cc(Cl)cc(Cl)c3Cl)n2)cc1
inactive: T-47D breast 50.6% | BT-549 breast 102% | MDA-MB-435 melanoma 80.7% | SW-620 colon 46.4% | MCF7 breast 56.2% | HCT-116 colon 108% | KM12 colon 86.9%

COc1ccccc1S(=O)(=O)Nc1ccc2c(c1)CN(C)C(=O)N2
inactive: T-47D breast 31.4% | BT-549 breast 101% | MDA-MB-435 melanoma 34.2% | SW-620 colon 59.4% | MCF7 breast 21.5% | HCT-116 colon 49.7% | HCC-2998 colon 64.4% | KM12 colon 45%

C#CCNCCCN1C(=O)c2ccc3c4c(ccc(c24)C1=O)C(=O)N(CCCNCC#C)C3=O
active: T-47D breast -52.1% | BT-549 breast -93.8% | MDA-MB-435 melanoma -66.9% | SW-620 colon -59.8% | MCF7 breast -72.7% | HCT-116 colon -25% | HCC-2998 colon -90% | KM12 colon -80.4%

C[N+]1=C(/C=C/c2ccc(I)cc2)C(C)(C)c2ccccc21
inactive: T-47D breast 89.3% | BT-549 breast 93% | MDA-MB-435 melanoma 75.7% | SW-620 colon 51.5% | MCF7 breast 87.7% | HCT-116 colon 87.2% | HCC-2998 colon 103% | KM12 colon 88.9%

NC1CCC(Nc2nc(NCc3cc(Cl)ccc3O)c3ncn(C4CCCC4)c3n2)CC1 (stereo not given)
active: T-47D breast -28% | BT-549 breast -21.2% | MDA-MB-435 melanoma -43.9% | SW-620 colon 3.11% | MCF7 breast -58.9% | HCT-116 colon -17.6% | HCC-2998 colon -39.5% | KM12 colon 1.98%

Oc1ccc(Cn2cc3c(c2-c2ccccc2)CCc2cnoc2-3)cc1
inactive: T-47D breast 78.4% | BT-549 breast 101% | MDA-MB-435 melanoma 72.7% | SW-620 colon 98% | MCF7 breast 105% | HCT-116 colon 92.7% | HCC-2998 colon 102% | KM12 colon 91.5%

CN(C)c1ccc2cc(-c3cc4c(oc3=O)-c3ccccc3OC4O)c(=O)oc2c1 (stereo not given)
active: T-47D breast -12.3% | BT-549 breast -17.4% | MDA-MB-435 melanoma -23.8% | KM12 colon -37.7%
inactive: SW-620 colon 17.1% | MCF7 breast 18.7% | HCT-116 colon 12.8%

Oc1ccccc1-c1nnc(Cn2c(Cc3cccc4ccccc34)nc3ccccc32)o1
inactive: T-47D breast 89.6% | BT-549 breast 101% | MDA-MB-435 melanoma 111% | SW-620 colon 103% | MCF7 breast 102% | HCT-116 colon 100% | HCC-2998 colon 104% | KM12 colon 98.8%

COc1cc(/C=C2\C(=O)Nc3cc(C)c(O)cc32)cc(OC)c1OC
inactive: T-47D breast 39.2% | BT-549 breast 42.3% | SW-620 colon 55.1% | MCF7 breast 25.7% | HCT-116 colon 56.8% | KM12 colon 21.9%
active: MDA-MB-435 melanoma -34.5%

FC(F)(F)c1ccc(-c2cnc(Br)nc2NC2CCCCCC2)cc1
inactive: T-47D breast 19.3% | BT-549 breast 56.6% | MDA-MB-435 melanoma 20.4% | SW-620 colon 28.2% | MCF7 breast 27.1% | HCT-116 colon 20.3% | HCC-2998 colon 72.1% | KM12 colon 25%

CCOc1nc(-c2ccccc2)cc2c(O)c(C(=O)NCCCO)[nH]c(=O)c12
inactive: T-47D breast 97.4% | BT-549 breast 97.6% | MDA-MB-435 melanoma 94.9% | SW-620 colon 96.4% | MCF7 breast 90.3% | HCT-116 colon 98.9% | KM12 colon 99.1%

CCOc1nc(-c2ccccc2)cc2c(O)c(C(=O)NC(C)C)[nH]c(=O)c12
inactive: T-47D breast 97.3% | BT-549 breast 147% | MDA-MB-435 melanoma 105% | SW-620 colon 96.1% | MCF7 breast 98.9% | HCT-116 colon 101% | KM12 colon 106%

COc1ccc(/C=C2\SC(=S)N(CCCN3CCOCC3)C2=O)c(OC)c1
inactive: T-47D breast 71.2% | BT-549 breast 96.1% | MDA-MB-435 melanoma 101% | SW-620 colon 105% | MCF7 breast 76% | HCT-116 colon 92.2% | HCC-2998 colon 109% | KM12 colon 97.2%

COc1ccc(-c2nsc3c2NC(=O)CC3c2ccc(Cl)cc2)cc1 (stereo not given)
inactive: T-47D breast 69.1% | BT-549 breast 73.5% | MDA-MB-435 melanoma 81% | SW-620 colon 103% | MCF7 breast 88.4% | HCT-116 colon 85.8% | HCC-2998 colon 93.2% | KM12 colon 82.7%

COc1ccc(/C=C(\c2cc(OC)c(OC)c(OC)c2)c2nnc(-c3cccs3)o2)cc1
inactive: T-47D breast 78.7% | BT-549 breast 84.4% | MDA-MB-435 melanoma 65.9% | SW-620 colon 89.1% | MCF7 breast 72.4% | HCT-116 colon 66.4% | HCC-2998 colon 89.2% | KM12 colon 90%

CC(=O)N(O)c1ccc(/C=C/c2ccccc2)cc1
inactive: T-47D breast 20.5% | BT-549 breast 43.5% | MDA-MB-435 melanoma 55.1% | SW-620 colon 23.3% | MCF7 breast 16.7% | HCT-116 colon 19.7% | HCC-2998 colon 14.3% | KM12 colon 47.9%

CN(C)CCCN1c2ccccc2Sc2ccc(C(F)(F)F)cc21
active: T-47D breast 5.93% | MDA-MB-435 melanoma -39.3% | SW-620 colon 9.61% | MCF7 breast -39.7% | HCT-116 colon 1.99% | HCC-2998 colon -65.9% | KM12 colon 0.137%
inactive: BT-549 breast 25.7%

C/C(=N/NC(=O)c1sc(=S)n(C)c1N)c1cc2cc(Cl)ccc2o1
inactive: T-47D breast 80.4% | BT-549 breast 113% | MDA-MB-435 melanoma 95.7% | SW-620 colon 44.3% | MCF7 breast 82.7% | HCT-116 colon 103% | KM12 colon 88.2%

Cc1ccc(C)c2c1sc1nc3n[nH]c(N)c3c(=N)n12
inactive: T-47D breast 94.1% | BT-549 breast 114% | MDA-MB-435 melanoma 105% | SW-620 colon 107% | MCF7 breast 103% | HCT-116 colon 101% | HCC-2998 colon 109% | KM12 colon 104%

O=C(NCc1cn(Cc2cccc(Oc3ccccc3)c2)nn1)c1cccnc1Nc1ccccc1
inactive: T-47D breast 72.3% | BT-549 breast 81.8% | SW-620 colon 40.8% | MCF7 breast 18.1% | HCT-116 colon 26.1% | HCC-2998 colon 57.1% | KM12 colon 29.5%
active: MDA-MB-435 melanoma -8.66%

CCOC(=S)Sc1ccc([N+](=O)[O-])cc1[N+](=O)[O-]
inactive: T-47D breast 83.6% | BT-549 breast 24.1% | MDA-MB-435 melanoma 61.7% | SW-620 colon 35.4% | MCF7 breast 65.5% | HCT-116 colon 31% | HCC-2998 colon 101% | KM12 colon 22.5%
